# Tau fluor counter: counter-screen for tau fibril formation inhibitors | 280,000 tested, 0.93% active | tau K18 P301L Alexa594 fluorescence, heparin fibrillization | Potency, µM (series often up to 57.7 µM), without a hit: at the highest dose activity change, negative = decrease | AID 1463; also: potency is read from the fitted curve at half-maximal effect; nearly all actives have a fitted effect of over 55% in size
#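 Human K18 P301L tau (15 uM unlabeled plus 0.24 uM Alexa 594-labeled, final) in 100 mM sodium acetate pH 7 was mixed with compound and 20 uM heparin and incubated 6 hr at 37 C.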
# Sfp PPTase inh: Sfp phosphopantetheinyl transferase inhibition | Q9F4F7 | Biochemical Sfp PPTase activity, qHTS | Potency, µM, without a hit: largest response in the series, negative = inhibition, hits mostly inhibitors | 310,000 tested, 3.5% active | AID 1490;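 also: the enzyme is Sfp with the accession as filed and its product quenches rhodamine fluorescence; potency is read from the fitted curve at half-maximal effect; 0% = enzyme reaction without inhibitor and -100% = no enzyme wells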
#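 Fluorescence-quenching assay: 15 nM Sfp-PPTase preincubated 15 min at room temperature with compound, then 5 uM rhodamine-CoA and 12.5 uM BHQ-2-labelled YbbR peptide added. Fluorescence (ex 525/em 598 nm) read at start and after 30 min; difference gives rate.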
# Tau FP inhib: blocks human tau fibril formation measured by polarization | 280,000 tested, 0.39% active | P10636 | Potency, µM (series often up to 57.7 µM), without a hit: at the top dose activity, negative = inhibition, usual class: inhibitors | K18 P301L tau heparin fibrillization, Alexa594 FP, 6 h; also: potency is read from the fitted curve at half-maximal effect; nearly all actives have a fitted effect of over 55% in size
# Target sequence (P10636 561-689 P618L limits assumed): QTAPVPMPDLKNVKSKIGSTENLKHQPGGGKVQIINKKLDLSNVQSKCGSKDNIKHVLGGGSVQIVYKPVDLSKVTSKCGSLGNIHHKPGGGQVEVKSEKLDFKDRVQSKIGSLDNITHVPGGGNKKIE
#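 Quantitative HTS format: compounds meet 15 uM recombinant K18 P301L tau and Alexa 594-tau tracer in 100 mM sodium acetate pH 7; 20 uM heparin triggers fibrillization at 37 C over 6 hr; FP gives the signal.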
# Tau ThT inhib: blocks human tau fibril formation measured by thioflavin T. P10636. Potency, µM (series often up to 57.4 µM), inactives show at the top dose activity, negative = inhibition, actives largely listed as inhibitors. 270,000 tested, 2.1% active. recombinant tau K18 P301L, heparin-induced fibrillization, ThT fluorescence. AID 1460; also: potency is read from the fitted curve at half-maximal effect; nearly all actives have a fitted effect of over 55% in size
#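 ThT emission at 510 nm, taken 1 hr after adding 30 uM dye, quantifies aggregates formed when 20 uM heparin acts on human tau K18 P301L for 6 hr at 37 C.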
# FBPA coupling cs: coupling enzyme interference in Giardia aldolase counter-screen | 290,000 tested, 0.67% active | activity change, negative = inhibition, % at 58.2 µM, hits read low | coupling enzyme system counterscreen, AmpLite Red fluorescence; in the data active = activity change below about -30%
#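 Counterscreen lacking aldolase: glyceraldehyde-3-phosphate coupling-enzyme reagent preincubated 10 min at RT with compound (at 57.5 uM final), then substrate/coupling system with AmpLite Red added; fluorescence read at 525/598 nm after 20 min RT.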
# Starred values were filed as active, the others as inactive; ? = inconclusive; nt = no result given; [ ] = another dose, or the depositor's remark. Compounds with a hit are over-represented: about 5.2% of the library has one in this group of screens. Unless noted, calls follow the shape of the dose curve; as a rule, active = well fitted curve in the direction sought with a large enough effect; inconclusive = small, poorly fitted or top-dose-only effect, or another doubt; inactive = no such curve, though single readings can be large; an effect the other way counts as inactive or inconclusive. Unless noted, % is scaled to controls: 0 for no effect and ±100 for the full control effect.
SMILES,Tau fluor counter,Sfp PPTase inh,Tau FP inhib,Tau ThT inhib,FBPA coupling cs
COC(=O)c1cc(NC(=S)Nc2cc(Cl)cc(Cl)c2)cc(C(=O)OC)c1,?,-2%,32µM*,-5%,1
COc1cccc(/C=N/Nc2nn3cnnc3c3ccccc23)c1,4%,56µM*,6%,10%,3
O=C(C[n+]1ccc(-c2cc(C(=O)Nc3cccc(C(F)(F)F)c3)c3ccccc3n2)cc1)c1cccc([N+](=O)[O-])c1,?,50µM*,9%,?,-1
CCc1cc(=O)oc2cc3occ(C)c3cc12,14%,-1%,2%,8%,3
Cc1c(C(=O)O)c(C(=O)O)nc2ccc(N3CCOCC3)cc12,-6%,40µM*,-15%,-4%,-21
Cc1sc2ncn(CC(=O)N(C)c3ccc(C(C)C)cc3)c(=O)c2c1S(=O)(=O)N1CCC(C)CC1,-23%,nt,9%,-14%,nt
CCOC(=O)CN1C(=O)S/C(=C/C=C/c2ccc(N(C)C)cc2)C1=O,0%,6%,?,2.2µM*,0
Cc1ccc(S(=O)(=O)c2nc(N3CCOCC3)sc2Cl)cc1,-10%,50µM*,-5%,-11%,-9
Cc1cc(Cl)c(OCCOCCN2CCCCC2)c(Br)c1,2%,63µM*,0%,-5%,-3
O=c1cc(O)c2sc(Nc3ccc(F)c(Cl)c3)nc2[nH]1,?,-100%,?,28µM*,-20
COCCNC(=S)N(CCc1c(C)[nH]c2ccc(OC)cc12)Cc1cccnc1,nt,4%,nt,nt,6
CCOC(=O)c1c(C)n(C)c2cc([N+](=O)[O-])c(O)c([N+](=O)[O-])c12,-22%,10%,-7%,8.9µM*,1
CN(C)c1ccc(/C=C(\C#N)C(=O)c2ccccc2)cc1,?,-5%,-10%,?,3
CC1=NN(c2nc(-c3ccc(C)cc3)cs2)C(=O)C1N=Nc1cccc(O)c1 (centres undefined),?,-15%,-16%,1.8µM*,-1
N#CCCn1c(=O)c(-c2ccc(F)cc2)nc2cnc(Oc3ccccc3)nc21,nt,4%,nt,nt,5
COc1cccc(NC(=O)Cn2c(=O)n(Cc3ccc(C(=O)NCc4ccc5c(c4)OCO5)cc3)c(=O)c3ccccc32)c1,?,nt,25µM*,-1%,nt
Cc1cccc(Nc2nnc(SCC(=O)Nc3cccc(S(=O)(=O)N4CCCCC4)c3)s2)c1,13µM*[quencher],9%,-25%,-11%,-4
CCCCC(C)/C=C(C)/C=C(\C)C(=O)NC1=CC(O)(/C=C/C=C/C=C/C(=O)NC2=C(O)CCC2=O)C2OC2C1=O (centres undefined),nt,?,nt,nt,2
Cc1ccc(-n2c(N)c(C(N)=O)sc2=S)c(C)c1,-14%,20µM*,3%,-8%,8
CCC(c1nnnn1CCOC)N(Cc1cc2cc(C)c(C)cc2[nH]c1=O)CC1CCCO1 (centres undefined),-4%,?,4%,-12%,-5
CC(Cc1ccc(O)c(O)c1)C(C)Cc1ccc(O)c(O)c1 (centres undefined),16µM*[quencher],40µM*,-2%,?,-14
CCOc1ccc(N(C)c2ccc(/C=C3/SC(=S)NC3=O)cc2)cc1,nt,-13%,nt,nt,1
CC(=O)Nc1ccc(NC(=O)/C=C/c2ccccc2)cc1,-8%,4%,3%,-12%,-3
N#CC(C#N)=C1NC(N)=C(C#N)C(c2ccccc2)=C1C#N,nt,56µM*,nt,nt,11
Cc1ccccc1NC(=O)Cn1c(=O)n(Cc2ccco2)c(=O)c2cccnc21,-2%,nt,-9%,-6%,nt
SMILES,Tau fluor counter,Sfp PPTase inh,Tau FP inhib,Tau ThT inhib,FBPA coupling cs
COc1cccc(-c2nnc(SCC(=O)Nc3ccc4c(c3)OCCO4)n2Cc2ccco2)c1,-27%,?,-2%,-18%,6
CCOC(=O)N1CCN(CCC(=O)c2ccc(Br)cc2)CC1,nt,50µM*,nt,nt,4
COc1ccc(/C=C/C2=NC(=C\N(C)C)/C(=O)O2)cc1,?,79µM*,12%,?,-11
OC[C@@H]1OC(O)[C@H](O)[C@H](O)[C@H]1O (some centres undefined),nt,?,nt,nt,0
COc1cccc(C(=O)COc2cccc(NC(=O)c3cccc([N+](=O)[O-])c3)c2)c1,14µM*[quencher],14%,7%,?,0
O=C(NC(=S)Nc1ccc(N2CCOCC2)cc1)c1cncc(Br)c1,-12%,56µM*,2%,?,0
COC(=O)c1scc(-c2ccc(C)cc2)c1S(=O)(=O)Nc1ccc(NC(C)=O)cc1,-13%,nt,-11%,-1%,nt
O=C(Nc1ccccc1NC(=O)c1csnn1)c1csnn1,-11%,?,-4%,-9%,3
O=C(NCC(c1cccnc1)N1CCN(Cc2ccccc2)CC1)C(=O)Nc1ccc(Cl)cc1 (centres undefined),-12%,nt,-3%,-2%,nt
CCOC(=O)c1sc(=S)n(-c2ccc(F)c(F)c2)c1N,-1%,22µM*,-4%,0%,0
COc1cccc(C(=O)NC(=S)Nc2ccc3c4c(cccc24)CC3)c1,?,-12%,-3%,?,-1
CCc1nnc(NS(=O)(=O)c2ccc(NC(=O)/C=C/c3ccccc3Cl)cc2)s1,-25%,21%,-6%,-2%,1
CCOC(=O)c1ccc(Nc2cc(C)nc(-c3ccccc3O)n2)cc1,?,0%,10µM*,?,2
CCN=c1scc(-c2ccco2)n1/N=C/c1ccc(O)cc1,14µM*[quencher],35µM*,8%,7.1µM*,4
CCOc1ccc2nc3sc(C(=O)N4CCN(C)CC4)c(N)c3cc2c1,?,-10%,9%,13µM*,-2
COc1ccc(C(=O)N2CCN(Cc3ccccc3C(F)(F)F)CC2)cc1,nt,-10%,nt,nt,0
CN1C=CC=C/C1=C1\SC(=S)N(CC(=O)O)C1=O,-4%,45µM*,-10%,?,0
O=[N+]([O-])c1cc2c(cc1CN1CCN(c3ccccc3)CC1)OCO2,nt,-11%,nt,nt,-1
COc1ccc(-c2cc(-c3ccc(C)cc3)n[nH]2)c(O)c1,nt,-1%,nt,nt,-8
Cc1cc(O)ccc1Nc1nc2ccccc2nc1Nc1ccc(O)cc1C,13µM*[quencher],56µM*,?,14µM*,-21
O=C(NCCc1ccccc1)c1ccc2c(c1)N(Cc1ccccc1)C(=O)c1ccccc1S2=O (centres undefined),-27%,nt,-8%,5%,nt
Cc1cccc(OC(=O)c2nc(SCc3ccccc3F)ncc2Cl)c1,-29%,nt,-15%,?,nt
FC(F)(F)c1cccc(-c2ccc(/C=N/Nc3nncc(-c4ccccc4)n3)o2)c1,-17%,-1%,7%,?,5
CCc1ccc(/C([O-])=C(/C(=S)NCCN2CCOCC2)[n+]2ccccc2)cc1,-10%,45µM*,-14%,?,-3
